In PubChem BioAssay AID463173 (ICCB-Longwood Screening Facility, Harvard Medical School, 2010):
The whole screen tested about 52,000 compounds, of which about 4,300 (8.3%) were called active. What follows is part of a selection rich in actives, with near analogues and random picks from the rest. Unmarked numbers belong to inactive results. Cut-off read from the data, not from the text of the source: active = survival mostly below about 52% (no sharp cut-off); inactive = mostly above about 56%.

What follows are molecules tested on DeltatarO mutant (assay: S. aureus survival, RN4220 and DeltatarO strains – OD600, teichoic acid synthesis inhibitors, primary screen (AID 463173)). Settings: S. aureus RN4220 wild type/DeltatarO growth, OD600, 18 h, hits give low values, screened at 18.75 µg/mL (by protocol).

Row | Compound | survival
1 | S=c1[nH]nc(CCCOc2ccc(Cl)cc2Cl)o1 | 54%
2 | CCN(CCCNC(=O)c1cc2cc3cc(C)ccc3nc2s1)c1cccc(C)c1 | 102%
3 | Cc1ccc2c(CNCCc3ccccc3)c(C(=O)O)n(Cc3ccccc3C)c2c1 | 6% (active)
4 | CCOC(=O)c1ccc(NC(=O)c2cccc3c(=O)c4c([nH]c23)CCCC4)cc1 | 60%
5 | CCCN(C(=O)c1cc2c(=O)[nH]c3ccc(C)cc3c2s1)c1ccc(CC)cc1 | 64%
6 | Cc1ccc2nc(-c3ccc(NC(=O)COc4c(C)ccc(C)c4C)cc3)sc2c1 | 38% (active)
7 | COc1cccc(C(c2nnnn2CCC(C)C)N2CCN(c3cccc(C)c3C)CC2)c1OC (configuration not stated) | 82%
8 | CCCOc1ccc(-c2nc(N3CCC(C)CC3)c3ccccc3n2)cc1 | -1% (active)
9 | CCOC(=O)c1ccccc1NC(=O)Nc1cc2c(cc1N1CCCC1)n(C)c(=O)n2C | 108%
10 | O=C(O)c1ccc(NC(=O)c2cc3ccccc3o2)cc1 | 59%
11 | Cc1ccc2oc(=O)c3cnn(CC(=O)N4CCN(c5ccccc5)CC4)c3c2c1 | 123%
12 | CN(C)c1ccc(C(CC(=O)O)NC(=O)c2ccc(Cl)cc2)cc1 (configuration not stated) | 104%
13 | CC(C)Oc1ccc(CNC(=O)c2ccc(CS(=O)Cc3ccccc3Cl)o2)cc1 (configuration not stated) | 109%
14 | COc1ccccc1CNC(=O)C(NS(=O)(=O)c1ccc2c(c1)CCN2C(C)=O)C(C)C (configuration not stated) | 79%
15 | CCOc1ccc(CNC(=O)C2CCCN(c3nn4cc(-c5ccc(OC)cc5)nc4s3)C2)cc1 (configuration not stated) | 99%
16 | Cn1c(=O)c2sccc2n2c(CCCC(=O)Nc3ccc(Oc4ccccc4)cc3)nnc12 | 53%
17 | Cc1ccccc1-c1nc(CS(=O)(=O)CC(=O)N2CCN(c3ccccc3)CC2)c(C)o1 | 65%
18 | Cc1ccc(NC(=O)CSc2ncc3c(n2)-c2ccc(Cl)cc2N(C)S3(=O)=O)cc1F | 69%
19 | CCOC(=O)c1c(C)oc2nc(C)nc(NCCc3ccc(OC)c(OC)c3)c12 | 94%
20 | O=C(Nc1nnc(S(=O)(=O)N2CCCC2)s1)c1ccccc1Cl | 117%
21 | CCN(c1ccccc1)c1nnc(NC(=O)Nc2ccc(Br)cc2F)s1 | 97%
22 | COCCNC(=O)c1nn(-c2ccc(Cl)cc2)nc1CO | 91%

Row | Compound | survival
23 | CCOC(=O)c1c(NC(=O)c2nc(S(C)(=O)=O)ncc2Cl)sc(C(C)=O)c1C | 6% (active)
24 | Cc1c(C(=O)N(C)C)sc2c1c(=O)n(-c1ccccc1C(F)(F)F)c(=O)n2Cc1cccc(F)c1 | 78%
25 | CCc1ccc(-c2nc3ccc(Br)cc3c(C(=O)O)c2C)s1 | 39% (active)
26 | O=C(O)c1ccc(N=NN2CCCCC2)cc1 | 75%
27 | Cc1cc(NC(=O)CC(C)C)no1 | 69%
28 | CCOC(=O)c1ccc(N2C(=O)c3n[nH]c(-c4ccco4)c3C2c2ccc(O)c(OC)c2)cc1 (configuration not stated) | 118%
29 | CC1CCN(C(=O)c2ccc3nc(N4C(=O)CCC4=O)sc3c2)CC1 | 95%
30 | Cc1ccc(-n2c(SCC(=O)NCc3ccccc3)nc3n[nH]c(C)c3c2=N)cc1Cl | -5% (active)
31 | Cc1cccc(NC(=O)CSc2nnc3[nH]c(=O)cc(-c4ccccc4)n23)c1C | 116%
32 | CCc1ccc(NCc2cc3cc4c(cc3n(CC(=O)Nc3ccc(C)cc3)c2=O)OCO4)cc1 | 89%
33 | CCN(CC)Cc1ccc(C(=O)O)o1 | 97%
34 | O=C(Nc1ccccc1)c1ccc(Cl)c(S(=O)(=O)Nc2ccccc2)c1 | 43% (active)
35 | CCOC(=O)c1c(-c2ccccc2)oc2ccc(N(C(C)=O)S(=O)(=O)c3ccccc3)cc12 | 60%
36 | Cc1ccc(CNC(=O)c2cnn3c(C)c(Cc4c(F)cccc4Cl)c(C)nc23)cc1 | 70%
37 | O=C(Nc1ccc(F)cc1)c1nc(SCc2ccccc2F)ncc1Cl | 99%
38 | Cc1ccc(C)c(NC(=O)CCn2nc(C)c3c(C)n(-c4ccccc4)nc3c2=O)c1 | 37% (active)
39 | CCCNS(=O)(=O)c1cc(-c2nnc3c4ccccc4c(C)nn23)ccc1OC | 100%
40 | O=c1c(NCCc2ccc(Cl)cc2)nccn1-c1ccccc1 | 55%
41 | CCC(=O)N1c2ccccc2CC1C(=O)NCc1ccc(CC)cc1 (configuration not stated) | 100%
42 | C[n+]1ccn(CC(=O)c2ccccc2)c1 | 78%
43 | Cc1ccc(F)c(NC(=O)Nc2ccc3snnc3c2)c1 | 97%
44 | O=S(=O)(Nc1ccccn1)c1cccs1 | 83%

Row | Compound | survival
45 | COc1ccc(CCNC(=O)Cc2c(C)c3c(cc(C)c4c(C)c(C)oc43)oc2=O)cc1OC | 83%
46 | Cc1ccc(C)c(Nc2nn3c(=O)c4ccc(C(=O)NCc5cccs5)cc4nc3s2)c1 | 65%
47 | CCOc1ccc(CCNC(=O)C2COc3ccccc3C2)cc1OCC (configuration not stated) | 0% (active)
48 | COc1ccc(/C=C\c2onc(C)c2S(=O)(=O)N2CCC(C(=O)Nc3cccc(C)c3C)CC2)cc1 | 68%
49 | O=c1cc2nc(-c3ccccc3)nc(SCc3cccc(Br)c3)n2[nH]1 | 98%
50 | CC(=O)c1cccc(NS(=O)(=O)c2cccc(S(=O)(=O)c3ccc(Br)cc3)c2)c1 | 55%
51 | CC1CCc2c(sc(NC(=O)Cc3ccccc3)c2C(=O)Nc2ccc(Cl)cc2)C1 (configuration not stated) | 57%
52 | Cc1ccc(NC2OC(=O)c3ccccc32)cc1 (configuration not stated) | 31% (active)
53 | COc1cccc(NC(=O)Cn2cc(C(=O)c3ccc(F)cc3)c(=O)c3cc(OC)ccc32)c1 | 92%
54 | Cc1oc2ccc(O)c(CN3CCCC3)c2c1C(=O)Nc1cccc(Cl)c1C | 71%
55 | CSc1ccc(CNC(=O)c2ccc3c(c2)N(C)C(=O)C2CCCCN32)cc1 (configuration not stated) | 92%
56 | O=C(Nc1cccc(-c2nc3ccccc3o2)c1)c1cc([N+](=O)[O-])ccc1N1CCOCC1 | 42% (active)
57 | COc1ccc(-c2nc3ccccc3o2)cc1NC(=O)c1ccc(OCC(C)C)cc1 | 40%
58 | COc1ccc(CC(=O)Nc2sc3c(c2C(=O)Nc2cccc(Cl)c2)CCCCC3)cc1 | 59%
59 | Cc1ccc(S(=O)(=O)Nc2nnc(CC(C)(C)C)s2)cc1 | 87%
60 | Cc1nn(CCCC(=O)Nc2cc(C(F)(F)F)ccc2Cl)c(=O)c2c1sc1ccccc12 | 78%
61 | CCOc1ccc(C2=NC(c3cccs3)=Nc3ccc(C(C)C)cc3N2)cc1 | 58%
62 | Cc1cccc(-c2noc(CCCC(=O)NCc3ccco3)n2)c1 | 42% (active)
63 | Cc1[nH]c2ccccc2c1C(c1ccccc1)c1cccs1 (configuration not stated) | 7% (active)
64 | Cc1ccc(N2CC(NC(=O)c3ccc(S(=O)(=O)N4CCCC4)cc3)CC2=O)cc1C (configuration not stated) | 83%
65 | CN(C)c1ccc(C(CNC(=O)Cc2ccc(Cl)cc2)N2CCOCC2)cc1 (configuration not stated) | 63%
66 | COc1ccc(Cc2nnc(NC(=O)c3cccs3)s2)cc1OC | 100%

Row | Compound | survival
67 | O=C(COc1ccccc1Cl)Nc1ccc(Cl)c(-c2nc3ccccc3o2)c1 | 51%
68 | CCOC(=O)c1ccc(NC(=O)C2=C(C)C(=O)OC23CCCCCC3)cc1 | 81%
69 | CCOc1ccc(Cc2nc(C)c(CC(N)=O)c(=O)[nH]2)cc1 | 71%
70 | COc1ccc(NC(=O)c2nnn(Cc3nc(-c4cc(OC)c(OC)c(OC)c4)oc3C)c2C)cc1 | 61%
71 | CN1CCN(c2ccc(-c3nc(-c4ccccc4)no3)cc2[N+](=O)[O-])CC1 | 41% (active)
72 | Cn1c(N2CCN(S(=O)(=O)c3ccc(Cl)cc3)CC2)nc2ccccc21 | 83%
73 | COc1ccc(C2=Nc3ccc(OC(F)(F)F)cc3NC(c3cccnc3)=N2)cc1 | 67%
74 | O=C(COc1ccccc1)Nc1c(Cl)ccc2nsnc12 | 74%
75 | CCOC(=O)c1c(NC(=O)c2cc(-c3ccc(Cl)cc3)on2)sc(C)c1C | 68%
76 | Cc1ccc(/C=C/c2onc(C)c2S(=O)(=O)N2CCC(C(=O)NCc3ccc(Cl)cc3)CC2)cc1 | 93%
77 | Cc1c(Cl)cccc1NC(=O)Nc1ccc2snnc2c1 | -4% (active)
78 | O=C(COc1ccccc1Cl)Nc1nnc(S(=O)(=O)N2CCCC2)s1 | 39% (active)
79 | COc1ccc(CNC(=O)CCC2N=C3c4ccccc4N=C(SCc4ccccc4F)N3C2=O)cc1 (configuration not stated) | 37% (active)
80 | O=C(NC1CCCCC1)c1c[nH]c2ccc(S(=O)(=O)Nc3ccccc3F)cc2c1=O | 83%
81 | Cc1nc(-n2nc(C)c(CCC(C)C)c2C)sc1C(=O)Nc1cccc(Cl)c1 | 122%
82 | COc1ccccc1-c1cc(C(=O)Nc2cc(Cl)ccc2O)no1 | 52%
83 | Cc1cccc(C(=O)OCc2cc(=O)n3nc(-c4cccs4)sc3n2)c1 | 101%
84 | CCC1CCCCN1S(=O)(=O)c1ccc(C(=O)Nc2sc3c(c2C(N)=O)CCC3)cc1 (configuration not stated) | 68%
85 | COc1ccc(-n2nc(-c3ccc(C)cc3)c3cnc4cc(F)c(F)cc4c32)cc1 | 88%
86 | COc1ccc(/C=C/c2nc(-c3ccccc3O)n(-c3ccccc3)n2)cc1OC | 13% (active)
87 | CCOC(=O)c1c(S(=O)(=O)NCC(=O)N2CCN(c3cccc(Cl)c3)CC2)c(C)n(C)c1C | 86%
